{"source": "PubChem BioAssay (NCATS)", "key": {"[1]": {"assay": "Quantitative High-Throughput drug screen in 47 multiple myeloma cell lines against the NCATS MIPE library collection: FR4_PLB cell viability assay (AID 1918924; also: nearly all actives have a fitted effect of over 35% in size; also: potency is read from the fitted curve at half-maximal effect)", "from_the_text": "(§1) PI: Beverly A. Mock Ph.D.\n(§2) Laboratory of Cancer Biology and Genetics,\n(§3) Center for Cancer Research, National Cancer Institute,\n(§4) National Institute of Health, Bethesda, Maryland\n(§5) Drug resistance and disease progression are common in multiple myeloma (MM) patients, underscoring the need for new therapeutic combinations. […] We hypothesized that effective combinations would reduce MYC expression and enhance p16 activity. […] These preclinical data identify potentially useful drug combinations for evaluation in drug-resistant MM and reveal potential mechanisms of combined drug sensitivity.\n(§6) Described herein is the primary MIPE qHTS used to cherrypick compounds. Validated compounds were then further tested for potential synergistic activiy.\n(§7) [1] Peat TJ, Gaikwad SM, Dubois W, Gyabaah-Kessie N, Zhang S, Gorjifard S, Phyo Z, Andres M, Hughitt VK, Simpson RM, Miller MA, Girvin AT, Taylor A, Williams D, D'Antonio N, Zhang Y, Rajagopalan A, Flietner E, Wilson K, Zhang X, Shinn P, Klumpp-Thomas C, McKnight C, Itkin Z, Chen L, Kazandijian D, Zhang J, Michalowski AM, Simmons JK, Keats J, Thomas CJ, Mock BA. Drug combinations identified by high-throughput screening promote cell cycle transition and upregulate Smad pathways in myeloma. Cancer Lett. 2023 Aug 1;568:216284. doi: 10.1016/j.canlet.2023.216284. Epub 2023 Jun 24. PMID: 37356470; PMCID: PMC10408729.\n(§8) SEQUENCE No. (e.g., 1, 2, 3, etc.); […] (e.g., Cells, Incubation, Reagent, etc.); VALUE and DESCRIPTION.\n(§9) 1; Cells; 5 uL; white, solid bottom 1536-well Greiner assay plate.\n(§10) 2; Compounds; 23 nL; Kalypsis pin tool (Wako USA) equipped with a 1536-well pin head to transfer to the assay plates.\n(§11) 3; Incubation; 48 hours; 37C incubation.\n(§12) 4; Reagent;5uL; CellTiter Glo (Promega).\n(§13) 5; Detector; 425V; Luminescence; Viewlux PerkinElmer. […]\n(§14) 1. […] Briefly, the corresponding myeloma cell lines were screened in 1,536-well plates with 500 cells, 5-uL per well for inhibition of cell viability (assessed by measuring ATP levels with CellTiterGlo). […]\n(§15) 5. Signal was measured as median relative luminescence units on a ViewLux (PerkinElmer) multiplate reader. […]"}, "[2]": {"assay": "Quantitative High-Throughput drug screen in 47 multiple myeloma cell lines against the NCATS MIPE library collection: EJM_DSMZ cell viability assay (AID 1918926)", "from_the_text": "as §1, §2, §3, §4, §5, §6, §7, §8, §9, §10, §11, §12\n5; Detector; 425V; Luminescence; Viewlux PerkinElmer.\nNOTES (numbers refer to Sequence numbers above)\n1. The cell-based screening methods employed in this study were like those previously published. Briefly, the corresponding myeloma cell lines were screened in 1,536-well plates with 500 cells, 5-uL per well for inhibition of cell viability (assessed by measuring ATP levels with CellTiterGlo).\n2. NCATS MIPE 4.0 library of approved and investigational drugs were added using the Kalypsis pin tool. Wells treated with DMSO only for 100% viability and media only wells for 0% viability were used as controls.\n3. The assay plates were covered and incubated for 48 hours in a 37C, 5% CO2 incubator with controlled humidity.\n4. After 48 hours, CellTilter-GloTM luminescent substrate mix (Promega) reagent was added to the assay plate and plates we incubated for 5 min at room temperature.\n5. Signal was measured as median relative luminescence units on a ViewLux (PerkinElmer) multiplate reader.\n[1] […]"}, "[3]": {"assay": "Quantitative High-Throughput drug screen in 47 multiple myeloma cell lines against the NCATS MIPE library collection: AMO1_DSMZ cell viability assay (AID 1918927)", "from_the_text": "as §1, §2, §3, §4, §5, §6\n[1] […]\nas §13, §14, §15"}, "[4]": {"assay": "Quantitative High-Throughput drug screen in 47 multiple myeloma cell lines against the NCATS MIPE library collection: Karpas620_DSMZ cell viability assay (AID 1918959)", "in_short": "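We plated 500 myeloma cells per well, pinned in MIPE 4.0 compounds, and incubated for 48 hours at 37C. ATP was then quantified with CellTiter-Glo, with DMSO and media-only wells defining 100% and 0%.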"}, "[5]": {"assay": "Primary fluorescence-based thiol-reactive (MSTI) qHTS assay for identification of artifact compounds. (AID 1845221)", "in_short": "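Reactivity toward the thiol probe MSTI (4 uM) is scored by fluorescence at Ex/Em 525/598 nm after 1 h at room temperature. Acetyl-MSTI and MSTI define the activity scale.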"}, "[6]": {"tested_on": "Nanoluciferase (engineered Oplophorus gracilirostris luciferase)", "assay": "Primary Nanoluciferase (NLuc) qHTS assay for identification of artifact compounds. (AID 1845222)", "in_short": "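S16 cell supernatant NLuc, 1:55; cpds qHTS; 15 min RT dark; Nano-Glo substrate 1:100, 5 min; luminescence; Hill fit of % inhibition.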"}, "[7]": {"assay": "Primary redox qHTS assay for identification of artifact compounds. (AID 1845223)", "in_short": "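Redox-cycling detection via DTT (250 uM final) oxidation coupled to Amplex Red (25 uM)/HRP (250 mU/mL) in HBSS. 15 min preincubation plus 30 min after DTT, room temperature. Ex/Em 525/598 nm; 4-parameter Hill fit against DMSO and 10 uM DA3003.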"}, "[8]": {"assay": "Quantitative High-Throughput drug screen in 47 multiple myeloma cell lines against the NCATS MIPE library collection: Delta47_JCRB cell viability assay (AID 1918925)", "in_short": "(§16)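 CellTiter-Glo luminescence (ATP) after 48 h compound exposure, 37C/5% CO2; 500 cells/well; MIPE 4.0 approved/investigational drugs pinned in; DMSO = 100%, media only = 0% viability.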"}, "[9]": {"assay": "Quantitative High-Throughput drug screen in 47 multiple myeloma cell lines against the NCATS MIPE library collection: ARP1_JJKsccF8 cell viability assay (AID 1918928)", "from_the_text": "as §1, §2, §3, §4, §5, §6, §7, §8, §9, §10, §11, §12, §13, §14, §15"}, "[10]": {"assay": "Quantitative High-Throughput drug screen in 47 multiple myeloma cell lines against the NCATS MIPE library collection: ARD_JJKsccE7 cell viability assay (AID 1918929)", "in_short": "as §16"}}, "note": "Records with an inconclusive call do not appear. Entries that show only a call come without a potency. Calls of active or inactive are those of the source. Calls follow the shape of the dose curve; as a rule, active = well fitted curve in the direction sought with a large enough effect; inconclusive = small, poorly fitted or top-dose-only effect, or another doubt; inactive = no such curve, though single readings can be large; an effect the other way counts as inactive or inconclusive. For potency in this document: potency is read from the fitted curve at half-maximal effect.", "data": [{"smiles": "COc1ccc(C(=O)N2CCCC2=O)cc1", "values": [{"measurement": "Potency", "setting": "[1]", "result": "inactive"}, {"measurement": "Potency", "setting": "[2]", "result": "inactive"}, {"measurement": "Potency", "setting": "[3]", "result": "inactive"}, {"measurement": "Potency", "setting": "[4]", "result": "inactive"}]}, {"smiles": "CCOC(=O)NC(C)(C)Cc1ccc(Cl)cc1", "values": [{"measurement": "outcome", "setting": "[5]", "result": "inactive"}, {"measurement": "outcome", "setting": "[6]", "result": "inactive"}, {"measurement": "outcome", "setting": "[7]", "result": "inactive"}]}, {"smiles": "COc1ccc2c(C(=O)c3ccc(Cl)cc3)c(C)n(CC(=O)O)c2c1", "values": [{"measurement": "outcome", "setting": "[5]", "result": "inactive"}, {"measurement": "outcome", "setting": "[6]", "result": "inactive"}]}, {"smiles": "Cc1nnc2n1-c1sc(CCc3ccc(CC(C)C)cc3)cc1C(c1ccccc1Cl)=NC2C", "note": "(configuration not stated)", "values": [{"measurement": "outcome", "setting": "[5]", "result": "inactive"}, {"measurement": "outcome", "setting": "[6]", "result": "inactive"}, {"measurement": "outcome", "setting": "[7]", "result": "inactive"}]}, {"smiles": "O=C(O)CCCCCCNC1c2ccccc2CCc2ccccc21", "values": [{"measurement": "outcome", "setting": "[5]", "result": "inactive"}, {"measurement": "outcome", "setting": "[6]", "result": "inactive"}, {"measurement": "outcome", "setting": "[7]", "result": "inactive"}]}, {"smiles": "COC(=O)C1=CCCN(C)C1", "values": [{"measurement": "Potency", "setting": "[1]", "result": "inactive"}, {"measurement": "Potency", "setting": "[8]", "result": "inactive"}, {"measurement": "Potency", "setting": "[2]", "result": "inactive"}, {"measurement": "Potency", "setting": "[9]", "result": "inactive"}, {"measurement": "Potency", "setting": "[4]", "result": "inactive"}]}, {"smiles": "CCCCC1C(=O)NC(=O)N(C2CCCCC2)C1=O", "note": "(configuration not stated)", "values": [{"measurement": "outcome", "setting": "[5]", "result": "inactive"}, {"measurement": "outcome", "setting": "[6]", "result": "inactive"}, {"measurement": "outcome", "setting": "[7]", "result": "inactive"}]}, {"smiles": "C[C@@H]1C[C@@H]([C@H](O)CC2CC(=O)NC(=O)C2)C(=O)[C@@H](C)C1", "values": [{"measurement": "Potency", "setting": "[1]", "result": "743 nM (active)"}, {"measurement": "Potency", "setting": "[8]", "result": "743 nM (active)"}, {"measurement": "Potency", "setting": "[2]", "result": "3320 nM (active)"}, {"measurement": "Potency", "setting": "[3]", "result": "469 nM (active)"}, {"measurement": "Potency", "setting": "[9]", "result": "52.6 nM (active)"}, {"measurement": "Potency", "setting": "[10]", "result": "166 nM (active)"}, {"measurement": "Potency", "setting": "[4]", "result": "662 nM (active)"}]}, {"smiles": "CCCOC(=O)Cc1ccc(OCC(=O)N(CC)CC)c(OC)c1", "values": [{"measurement": "outcome", "setting": "[5]", "result": "inactive"}, {"measurement": "outcome", "setting": "[6]", "result": "inactive"}, {"measurement": "outcome", "setting": "[7]", "result": "inactive"}]}, {"smiles": "C[C@]12CC[C@H](O)CC1=CC[C@@H]1[C@@H]2CC[C@]2(C)C(=O)CC[C@@H]12", "values": [{"measurement": "outcome", "setting": "[5]", "result": "inactive"}, {"measurement": "outcome", "setting": "[6]", "result": "inactive"}, {"measurement": "outcome", "setting": "[7]", "result": "inactive"}]}, {"smiles": "CCOC(=O)c1ncn2c1CN(C)C(=O)c1c(I)cccc1-2", "values": [{"measurement": "outcome", "setting": "[5]", "result": "inactive"}, {"measurement": "outcome", "setting": "[6]", "result": "inactive"}, {"measurement": "outcome", "setting": "[7]", "result": "inactive"}]}, {"smiles": "O=C(O)c1nn(Cc2ccc(Cl)cc2Cl)c2ccccc12", "values": [{"measurement": "Potency", "setting": "[2]", "result": "inactive"}, {"measurement": "Potency", "setting": "[9]", "result": "inactive"}, {"measurement": "Potency", "setting": "[10]", "result": "inactive"}]}, {"smiles": "O=C(N[C@@H]1N=C(c2ccccc2F)c2cccc3c2N(CC3)C1=O)c1cc2ccccc2[nH]1", "values": [{"measurement": "outcome", "setting": "[5]", "result": "inactive"}, {"measurement": "outcome", "setting": "[6]", "result": "inactive"}, {"measurement": "outcome", "setting": "[7]", "result": "inactive"}]}, {"smiles": "CC[C@H]1C[C@H]2[C@@H]3CCC4=CC(=O)CC[C@@H]4[C@H]3CC[C@]2(C)[C@H]1O", "values": [{"measurement": "outcome", "setting": "[5]", "result": "inactive"}, {"measurement": "outcome", "setting": "[6]", "result": "inactive"}, {"measurement": "outcome", "setting": "[7]", "result": "inactive"}]}, {"smiles": "O=C(N[C@H]1N=C(c2ccccc2F)c2cccc3c2N(CC3)C1=O)c1cc2ccccc2[nH]1", "values": [{"measurement": "outcome", "setting": "[5]", "result": "inactive"}, {"measurement": "outcome", "setting": "[6]", "result": "inactive"}, {"measurement": "outcome", "setting": "[7]", "result": "inactive"}]}, {"smiles": "CCCC[N+]1(C)[C@@H]2CC(OC(=O)[C@H](CO)c3ccccc3)C[C@H]1[C@@H]1O[C@@H]12", "note": "(some centres not stated)", "values": [{"measurement": "outcome", "setting": "[5]", "result": "inactive"}, {"measurement": "outcome", "setting": "[6]", "result": "inactive"}, {"measurement": "outcome", "setting": "[7]", "result": "inactive"}]}, {"smiles": "CCOC(=O)c1cncn1C(C)c1ccccc1", "note": "(configuration not stated)", "values": [{"measurement": "outcome", "setting": "[5]", "result": "inactive"}, {"measurement": "outcome", "setting": "[6]", "result": "inactive"}, {"measurement": "outcome", "setting": "[7]", "result": "inactive"}]}]}
